Data from the supplement of paper PMC10849652.
Of roughly 7,900 targets only a part is listed; those with a hit were picked by preference. About 0.6% of all pairs of compound and target were hits.

Tests used:
Test in all cases: log2 fold change, soluble protein after heating vs DMSO (PISA); higher = thermal stabilisation; K562 cells, 10 uM, 30 min; active = over 0.2 and 3.5 SD of the protein, either way, in both replicates (recomputed)
[1] = compound: CC[C@@H]1C(=O)N(C)c2cnc(Nc3ccc(C(=O)NC4CCN(C)CC4)cc3OC)nc2N1C1CCCC1
In short: (§1)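 Soluble protein was quantified by TMTpro 16plex LC-MS/MS after channel sums were equalised. It was obtained as the supernatant after 21,000xg for 90 min from pooled aliquots of K562 cells (2×10^6 cells/mL, 10 μM compound, 30 min) heated for 3 min across 48°C-58°C and extracted in PBS with 0.5% NP-40 at 4°C. Thermal stability values are relative to control samples and come from duplicates. They are given as log2 fold changes.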

[2] = compound: CC[C@@H]1C(=O)N(C)c2cnc(Nc3ccc(C(=O)N[C@H]4CC[C@H](N5CCN(CC6CC6)CC5)CC4)cc3OC)nc2N1C(C)C [volasertib]
In short: as §1

[3] = compound: CN(C)CC(=O)Nc1ccc2[nH]c(=O)c3ccccc3c2c1
In short: as §1

[4] = compound: CN(CCOC1=CC=C(C=C1)C[C@H]2C(=O)NC(=O)S2)C3=CC=CC=N3 (racemic) [rosiglitazone]
In short: as §1

[5] = compound: CNC(=O)c1ccc(Nc2ncc(C(F)(F)F)c(NCc3nccnc3N(C)S(C)(=O)=O)n2)cc1 [defactinib]
In short: as §1

[6] = compound: CNCc1ccc(-c2[nH]c3cc(F)cc4c3c2CCNC4=O)cc1 [rucaparib]
In short: as §1

[7] = compound: COC(=O)N[C@@H](C)CNc1nccc(-c2cn(C(C)C)nc2-c2cc(Cl)cc(NS(C)(=O)=O)c2F)n1 [encorafenib]
In short: as §1

[8] = compound: COC(=O)[C@H](CCSC)NC(=O)C1=C(C=C(C=C1)NC[C@H](CS)N)C2=CC=CC=C2
In short: as §1

[9] = compound: CC[C@H](C)N1C=C(C2=C(C=C(C=C21)C3=CN=C(C=C3)N4CCNCC4)C(=O)NCC5=C(C=C(NC5=O)C)C)C
In short: as §1

[10] = compound: CC[C@H](C)[C@@H](C(=O)N[C@@H]([C@@H](C)O)C(=O)N[C@@H](CC(C)C)C(=O)[C@]1(CO1)C)NC(=O)[C@H]([C@@H](C)CC)N(C)C(=O)C [epoxomicin]
In short: as §1

[11] = compound: CCn1c(C(=O)N(C2CC2)C2CC2)cc2c3c(ncn3C)c(Nc3cc(C)n(C)n3)nc21
In short: as §1

[12] = compound: CN1C2=C(C3=C1C(=O)N(N=C3)CC4=CC(=CC=C4)N)SC(=C2)S(=O)C
In short: as §1

[13] = compound: CN1CCN(CCOc2cc(OC3CCOCC3)c3c(Nc4c(Cl)ccc5c4OCO5)ncnc3c2)CC1 [saracatinib]
In short: as §1

[14] = compound: CN1CCN(c2nc(C3=C(c4c[nH]c5ccccc45)C(=O)NC3=O)c3ccccc3n2)CC1 [sotrastaurin]
In short: as §1

[15] = compound: CN1CC[C@H](c2c(O)cc(O)c3c(=O)cc(-c4ccccc4Cl)oc23)[C@H](O)C1 [alvocidib]
In short: as §1

[16] = compound: CN1CCc2c(c3ccccc3n2Cc2ccc(C(=O)NO)cc2)C1 [Tubastatin A]
In short: as §1

[17] = compound: CNC(=O)C1=CC=CC=C1NC2=NC(=NC=C2Cl)NC3=C(C=C(C=C3)N4CCOCC4)OC
In short: as §1

[18] = compound: CNc1nc(-c2ccc3c(N)n[nH]c3c2)cc(N2C[C@@H](C(=O)NC3CCCCC3)CC[C@H]2C)n1
In short: as §1

[19] = compound: CCn1cc(-c2ccnc3[nH]c(-c4cccc(CN(C)C)c4)cc23)c(-c2ccc(NC(=O)N(C)C)cc2)n1
In short: as §1

[20] = compound: CN1CCC(CNc2ccc3ncc(-c4cccc(OC(F)(F)F)c4)n3n2)CC1
In short: as §1

Measured: log2 fold change

CTNNBL1 (UniProt Q8WYA6)
Chain of UniProt Q8WYA6 (Q8WYA6 whole entry, looked up): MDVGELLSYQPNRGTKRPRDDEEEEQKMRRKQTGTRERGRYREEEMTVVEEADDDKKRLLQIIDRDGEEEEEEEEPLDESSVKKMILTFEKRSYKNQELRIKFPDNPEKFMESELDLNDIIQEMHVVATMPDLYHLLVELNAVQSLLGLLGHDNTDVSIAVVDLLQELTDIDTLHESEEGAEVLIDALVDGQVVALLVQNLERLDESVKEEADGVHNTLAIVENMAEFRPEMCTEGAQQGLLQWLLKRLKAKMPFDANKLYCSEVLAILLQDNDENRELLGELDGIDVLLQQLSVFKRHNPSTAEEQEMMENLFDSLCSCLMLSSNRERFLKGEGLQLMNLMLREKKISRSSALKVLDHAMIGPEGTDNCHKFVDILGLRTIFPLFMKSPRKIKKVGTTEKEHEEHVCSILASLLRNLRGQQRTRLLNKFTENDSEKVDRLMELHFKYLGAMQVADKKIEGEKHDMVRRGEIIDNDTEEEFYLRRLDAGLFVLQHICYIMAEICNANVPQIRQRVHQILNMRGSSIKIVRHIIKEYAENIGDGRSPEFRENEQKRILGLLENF
active: [2] -1.24
inactive: [1] -0.362 | [3] 0.012 | [4] 0.072 | [5] -0.513 | [6] 0.137 | [7] 0.121 | [8] -0.19

DNAJC24 (UniProt Q6P3W2)
Chain of UniProt Q6P3W2 (Q6P3W2 whole entry, looked up): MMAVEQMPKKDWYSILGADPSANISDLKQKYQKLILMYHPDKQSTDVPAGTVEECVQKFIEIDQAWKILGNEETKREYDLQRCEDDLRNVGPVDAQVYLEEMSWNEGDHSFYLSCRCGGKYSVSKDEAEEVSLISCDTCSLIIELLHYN
inactive: [1] -0.318 | [2] -0.244 | [9] 0.029 | [10] 0.034 | [11] 0.049 | [3] -0.027 | [4] -0.01 | [12] -0.284 | [13] 0.185 | [14] -0.081 | [15] -0.038 | [16] -0.094 | [17] -0.033 | [5] 0.116 | [6] 0.059 | [7] 0.038 | [8] 0.099
active: [18] -0.351

DHCR24 (UniProt Q15392)
Chain of UniProt Q15392 (Q15392 whole entry, looked up): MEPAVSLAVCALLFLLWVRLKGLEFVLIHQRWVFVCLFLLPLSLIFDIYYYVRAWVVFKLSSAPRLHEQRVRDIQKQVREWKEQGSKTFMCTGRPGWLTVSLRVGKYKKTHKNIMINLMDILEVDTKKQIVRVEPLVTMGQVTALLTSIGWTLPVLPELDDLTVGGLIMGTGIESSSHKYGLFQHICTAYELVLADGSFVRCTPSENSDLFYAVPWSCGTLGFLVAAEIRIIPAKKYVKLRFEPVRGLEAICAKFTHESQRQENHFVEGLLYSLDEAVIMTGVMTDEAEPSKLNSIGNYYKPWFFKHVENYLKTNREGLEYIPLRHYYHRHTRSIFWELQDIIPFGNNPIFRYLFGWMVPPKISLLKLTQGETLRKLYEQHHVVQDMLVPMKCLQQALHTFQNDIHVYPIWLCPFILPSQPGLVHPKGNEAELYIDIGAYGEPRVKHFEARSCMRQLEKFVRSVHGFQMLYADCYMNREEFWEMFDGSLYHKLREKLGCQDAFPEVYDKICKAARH
inactive: [1] 0.769 | [9] 0.104 | [10] -0.056 | [11] -0.1 | [19] 0.06 | [3] 0.236 | [4] 0 | [12] -0.094 | [20] 0.525 | [13] 0.761 | [14] 0.567 | [15] 0.002 | [16] 0.338 | [17] -0.094 | [5] -0.017 | [6] 0.561 | [18] 0.117 | [7] 0.001 | [8] 0.01
active: [2] 1.21

DNAJB12 (UniProt Q9NXW2)
inactive: [1] -0.045 | [2] -0.123 | [9] -0.033 | [10] -0.003 | [11] -0.096 | [19] 0.024 | [3] 0.022 | [4] 0.023 | [12] 0.068 | [20] -0.081 | [13] 0.022 | [14] 0.068 | [15] -0.006 | [16] -0.006 | [17] 0.024 | [5] -0.03 | [6] 0.079 | [18] -0.011 | [7] -0.018 | [8] -0.021

DBNL isoform 3 (UniProt Q9UJU6)
Chain of UniProt Q9UJU6 (Q9UJU6 whole entry, looked up): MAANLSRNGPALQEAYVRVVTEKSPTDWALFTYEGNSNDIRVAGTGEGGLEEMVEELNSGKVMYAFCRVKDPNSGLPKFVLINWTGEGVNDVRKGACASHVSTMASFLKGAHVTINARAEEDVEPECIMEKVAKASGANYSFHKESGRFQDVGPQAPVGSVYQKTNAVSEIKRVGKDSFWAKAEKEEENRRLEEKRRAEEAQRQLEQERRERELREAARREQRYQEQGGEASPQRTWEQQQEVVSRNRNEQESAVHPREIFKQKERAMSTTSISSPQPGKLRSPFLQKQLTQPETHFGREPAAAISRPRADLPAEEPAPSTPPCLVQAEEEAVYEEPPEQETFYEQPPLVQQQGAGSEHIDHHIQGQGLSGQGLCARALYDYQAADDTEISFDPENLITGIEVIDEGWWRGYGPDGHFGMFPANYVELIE
active: [2] -0.367
inactive: [1] -0.143 | [9] 0.031 | [10] 0.012 | [11] -0.046 | [19] 0.007 | [3] 0.011 | [4] 0.095 | [12] -0.075 | [20] -0.109 | [13] 0.04 | [14] -0.014 | [15] -0.07 | [16] 0.009 | [17] 0.01 | [5] -0.106 | [6] -0.1 | [18] -0.05 | [7] 0.061 | [8] -0.004

EXOSC10 (UniProt Q01780)
inactive: [1] -0.048 | [2] 0.087 | [10] -0.098 | [11] -0.098 | [19] -0.222 | [3] -0.169 | [4] -0.145 | [12] 0.029 | [20] -0.003 | [13] -0.091 | [14] 0.199 | [15] 0.092 | [16] 0.143 | [17] -0.073 | [5] 0.015 | [6] 0.101 | [18] 0.022 | [7] -0.327 | [8] 0.123

DAXX (UniProt Q9UER7)
inactive: [1] 0.018 | [2] -0.006 | [9] 0.204 | [11] -0.111 | [19] -0.102 | [3] -0.077 | [4] 0.047 | [12] -0.093 | [20] 0.027 | [13] -0.001 | [14] -0.078 | [15] 0 | [16] 0.122 | [17] -0.142 | [5] 0.005 | [6] 0.048 | [18] 0.018 | [7] -0.097 | [8] 0.109

CYB561A3 isoform 2 (UniProt Q8NBI2)
Chain of UniProt Q8NBI2 (Q8NBI2 whole entry, looked up): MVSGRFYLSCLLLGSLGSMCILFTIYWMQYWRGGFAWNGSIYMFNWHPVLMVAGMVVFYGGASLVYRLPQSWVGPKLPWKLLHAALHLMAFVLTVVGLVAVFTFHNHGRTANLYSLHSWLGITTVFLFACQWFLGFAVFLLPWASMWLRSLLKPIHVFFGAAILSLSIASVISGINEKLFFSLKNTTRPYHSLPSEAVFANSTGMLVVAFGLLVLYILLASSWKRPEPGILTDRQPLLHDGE
active: [6] 0.395
inactive: [1] -0.058 | [2] 0.103 | [9] -0.089 | [11] -0.007 | [19] -0.241 | [4] 0.052 | [12] -0.021 | [20] 0.032 | [13] 0.019 | [14] 0.001 | [15] -0.043 | [16] 0.047 | [17] 0.025 | [18] -0.068 | [7] -0.014

DNAJC7 (UniProt Q99615)
Chain of UniProt Q99615 (Q99615 whole entry, looked up): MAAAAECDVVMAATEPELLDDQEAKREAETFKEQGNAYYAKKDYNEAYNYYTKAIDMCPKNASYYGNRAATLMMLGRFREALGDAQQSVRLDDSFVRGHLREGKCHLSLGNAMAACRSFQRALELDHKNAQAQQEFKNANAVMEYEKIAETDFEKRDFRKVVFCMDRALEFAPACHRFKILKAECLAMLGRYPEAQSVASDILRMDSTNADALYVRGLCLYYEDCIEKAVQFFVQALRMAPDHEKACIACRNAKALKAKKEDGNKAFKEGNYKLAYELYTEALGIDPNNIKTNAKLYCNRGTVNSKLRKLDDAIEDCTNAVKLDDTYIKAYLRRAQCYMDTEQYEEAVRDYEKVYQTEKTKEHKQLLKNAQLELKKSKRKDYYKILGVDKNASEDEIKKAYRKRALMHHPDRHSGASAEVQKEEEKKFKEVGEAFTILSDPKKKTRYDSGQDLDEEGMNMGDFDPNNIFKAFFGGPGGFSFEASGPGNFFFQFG
active: [2] -0.266
inactive: [1] -0.079 | [9] 0.104 | [10] 0.073 | [11] -0.014 | [19] -0.025 | [3] 0.014 | [4] 0.017 | [12] -0.052 | [20] -0.142 | [13] 0.001 | [14] -0.05 | [15] -0.069 | [16] 0.002 | [17] 0.034 | [5] -0.072 | [6] -0.016 | [18] 0.056 | [7] 0.045 | [8] -0.003

FADS3 (UniProt Q9Y5Q0)
Chain of UniProt Q9Y5Q0 (Q9Y5Q0 whole entry, looked up): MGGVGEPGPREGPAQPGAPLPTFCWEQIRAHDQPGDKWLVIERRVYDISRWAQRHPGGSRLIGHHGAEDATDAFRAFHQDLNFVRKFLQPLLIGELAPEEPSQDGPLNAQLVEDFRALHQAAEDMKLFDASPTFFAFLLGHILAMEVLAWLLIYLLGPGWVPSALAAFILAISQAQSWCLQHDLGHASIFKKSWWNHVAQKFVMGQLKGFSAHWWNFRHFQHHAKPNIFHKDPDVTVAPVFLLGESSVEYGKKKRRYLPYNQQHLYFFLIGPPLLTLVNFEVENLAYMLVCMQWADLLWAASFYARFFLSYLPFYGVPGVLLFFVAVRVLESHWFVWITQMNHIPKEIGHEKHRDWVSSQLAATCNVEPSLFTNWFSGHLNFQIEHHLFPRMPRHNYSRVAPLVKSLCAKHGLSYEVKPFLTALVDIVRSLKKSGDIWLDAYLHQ
inactive: [1] -0.02 | [2] 0.095 | [9] 0.013 | [10] -0.016 | [11] 0.046 | [19] -0.116 | [3] -0.05 | [4] -0.019 | [12] -0.13 | [20] -0.231 | [13] 0.035 | [14] 0.037 | [15] -0.051 | [16] -0.061 | [17] 0.026 | [5] 0.048 | [6] 0.024 | [18] -0.079 | [7] 0.02 | [8] 0.026

CUEDC2 (UniProt Q9H467)
Chain of UniProt Q9H467 (Q9H467 whole entry, looked up): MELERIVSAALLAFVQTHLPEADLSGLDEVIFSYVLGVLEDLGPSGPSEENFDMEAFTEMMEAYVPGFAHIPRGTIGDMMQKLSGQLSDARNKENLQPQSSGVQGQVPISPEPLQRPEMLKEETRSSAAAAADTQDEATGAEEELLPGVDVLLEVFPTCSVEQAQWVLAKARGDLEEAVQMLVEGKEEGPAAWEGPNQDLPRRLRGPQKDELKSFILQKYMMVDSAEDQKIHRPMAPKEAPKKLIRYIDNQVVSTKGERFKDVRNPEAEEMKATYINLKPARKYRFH
inactive: [1] -0.044 | [2] -0.133 | [9] 0.033 | [10] 0.118 | [11] -0.01 | [19] -0.001 | [3] -0.01 | [4] 0.105 | [12] -0.038 | [20] -0.067 | [13] -0.003 | [14] -0.045 | [15] -0.089 | [16] 0.197 | [17] -0.036 | [5] -0.067 | [6] -0.033 | [7] 0.071 | [8] 0.016
active: [18] -0.338

DBT (UniProt P11182)
inactive: [1] 0.068 | [2] 0.009 | [9] -0.01 | [10] -0.022 | [11] -0.018 | [19] -0.001 | [3] -0.14 | [4] -0.025 | [12] 0.015 | [20] 0.045 | [13] -0.012 | [14] 0.025 | [15] 0.009 | [16] -0.072 | [17] 0.048 | [5] 0.071 | [6] 0.089 | [18] -0.03 | [7] 0.046 | [8] -0.013

EOGT (UniProt Q5NDL2)
Chain of UniProt Q5NDL2 (Q5NDL2 whole entry, looked up): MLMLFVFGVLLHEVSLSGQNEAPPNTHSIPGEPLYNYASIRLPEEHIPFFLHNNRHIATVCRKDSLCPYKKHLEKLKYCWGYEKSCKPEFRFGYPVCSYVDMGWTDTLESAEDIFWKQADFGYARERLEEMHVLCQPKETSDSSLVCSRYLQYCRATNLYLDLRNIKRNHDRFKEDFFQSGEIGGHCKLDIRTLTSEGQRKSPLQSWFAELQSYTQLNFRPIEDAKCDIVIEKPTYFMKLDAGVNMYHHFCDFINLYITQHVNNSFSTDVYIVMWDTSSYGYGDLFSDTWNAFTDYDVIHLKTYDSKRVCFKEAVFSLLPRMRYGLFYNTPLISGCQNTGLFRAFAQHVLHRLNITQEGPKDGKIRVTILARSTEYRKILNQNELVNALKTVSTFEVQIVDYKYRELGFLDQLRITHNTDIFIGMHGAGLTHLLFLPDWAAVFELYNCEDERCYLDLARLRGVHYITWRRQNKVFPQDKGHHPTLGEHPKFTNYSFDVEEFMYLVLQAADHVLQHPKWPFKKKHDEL
inactive: [1] -0.004 | [2] 0.013 | [9] -0.037 | [10] 0.05 | [11] -0.007 | [19] 0.001 | [3] 0 | [4] 0.022 | [12] 0.021 | [20] 0.062 | [13] -0.012 | [14] 0.052 | [15] -0.02 | [16] 0.025 | [17] 0 | [5] 0.031 | [6] 0.014 | [18] -0.158 | [7] 0.042 | [8] -0.032

EEF2K (UniProt O00418)
inactive: [1] -0.046 | [2] -0.395 | [10] 0.093 | [11] 0.102 | [19] 0.028 | [3] 0.096 | [20] -0.188 | [15] 0.194 | [17] 0.064 | [5] -0.021 | [6] 0.1 | [7] -0.036 | [8] -0.266

DYNC1I2 isoform 2 (UniProt Q13409)
inactive: [1] 0.012 | [2] 0.045 | [10] -0.06 | [11] 0.086 | [4] -0.022 | [14] 0.062 | [15] 0 | [16] -0.028 | [17] -0.021 | [6] -0.034 | [7] -0.108

CYFIP1 (UniProt Q7L576)
Chain of UniProt Q7L576 (Q7L576 whole entry, looked up): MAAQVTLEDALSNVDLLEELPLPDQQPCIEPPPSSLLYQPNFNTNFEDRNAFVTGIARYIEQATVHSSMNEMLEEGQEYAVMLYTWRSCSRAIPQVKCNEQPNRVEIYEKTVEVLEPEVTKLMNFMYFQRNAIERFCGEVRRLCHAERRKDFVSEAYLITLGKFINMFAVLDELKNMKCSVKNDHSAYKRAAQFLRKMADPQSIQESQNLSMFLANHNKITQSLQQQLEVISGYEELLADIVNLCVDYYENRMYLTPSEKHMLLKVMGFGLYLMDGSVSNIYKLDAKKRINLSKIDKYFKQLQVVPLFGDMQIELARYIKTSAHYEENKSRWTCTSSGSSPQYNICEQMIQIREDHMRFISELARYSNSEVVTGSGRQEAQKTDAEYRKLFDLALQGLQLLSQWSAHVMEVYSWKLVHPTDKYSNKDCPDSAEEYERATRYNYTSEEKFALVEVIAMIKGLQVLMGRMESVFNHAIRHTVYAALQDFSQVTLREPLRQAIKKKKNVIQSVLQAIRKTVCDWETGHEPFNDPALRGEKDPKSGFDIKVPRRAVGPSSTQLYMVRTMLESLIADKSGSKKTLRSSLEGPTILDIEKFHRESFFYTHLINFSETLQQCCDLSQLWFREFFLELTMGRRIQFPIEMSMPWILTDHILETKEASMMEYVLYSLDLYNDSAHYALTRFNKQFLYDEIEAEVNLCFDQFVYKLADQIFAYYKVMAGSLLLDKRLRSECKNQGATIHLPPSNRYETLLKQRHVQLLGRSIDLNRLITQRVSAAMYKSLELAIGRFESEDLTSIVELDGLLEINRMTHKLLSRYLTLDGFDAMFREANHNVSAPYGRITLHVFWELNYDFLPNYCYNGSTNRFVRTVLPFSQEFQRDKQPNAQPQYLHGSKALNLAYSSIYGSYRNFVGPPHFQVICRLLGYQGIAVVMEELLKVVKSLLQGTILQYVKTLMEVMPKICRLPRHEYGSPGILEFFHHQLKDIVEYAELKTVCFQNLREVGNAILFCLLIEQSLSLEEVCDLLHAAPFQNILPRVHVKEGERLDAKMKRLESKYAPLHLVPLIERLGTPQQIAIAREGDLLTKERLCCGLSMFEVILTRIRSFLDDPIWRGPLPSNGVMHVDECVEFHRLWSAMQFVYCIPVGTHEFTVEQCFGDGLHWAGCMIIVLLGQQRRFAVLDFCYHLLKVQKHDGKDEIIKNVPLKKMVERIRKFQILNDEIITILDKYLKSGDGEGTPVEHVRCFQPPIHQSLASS
inactive: [1] -0.011 | [9] 0.046 | [10] 0.02 | [11] -0.008 | [19] 0.011 | [3] 0.024 | [4] 0.045 | [12] 0.001 | [20] -0.034 | [13] -0.023 | [14] -0.026 | [15] -0.038 | [16] 0.006 | [17] -0.001 | [5] -0.049 | [6] 0.025 | [18] 0 | [7] -0.005 | [8] -0.013
active: [2] -0.233
